Beta cell apopt: inhibitors of cytokine-induced beta cell apoptosis, primary screen, luminescence; INS-1E cytokine-induced death, ATP luminescence, 48 h; percent of positive-control rescue, neutral wells zero; protection from apoptosis, % (concentration not given with the values); 300,000 tested, 0.8% active; AID 435005, 2010;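 active means Every replicate reaches about 75%, or at least half do and their mean reaches it too, limit read from the data; inconclusive means At least half of replicates reach the limit but their mean does not; inactive means Under half of replicates reach the limit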;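 further: 0% = cytokine-treated negative control wells and 100% = positive control rescue; higher means more ATP so stronger rescue from cytokine killing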
Calb FLC: C. albicans growth inhibition with fluconazole, primary screen, CaCi-2 strain, Alamar Blue fluorescence. AID 1979, 2009. growth inhibition, % (concentration not given with the values). 300,000 tested, 0.57% active. C. albicans CaCi-2 (fluconazole-resistant clinical isolate) + fluconazole, 48 h;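 active means growth inhibition above about 58% in most replicates, limit read from the data, passing the limit was not always enough; inconclusive means exactly half the replicates above a set limit; inactive means most replicates below a set limit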;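 further: all wells also contain fluconazole at 8 µg/ml as a sub-toxic cotreatment; 0% = median of DMSO wells and 100% = median of geldanamycin control wells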
Shn3 inh set2: reduction of Shn3 3'UTR firefly luciferase signal, primary screen, Schnurri-3 inhibitor project, cell-based, Clone20 osteoblasts, set 2; Clone20 osteoblast Shn3 3'UTR firefly luciferase, 24 h; inhibition, % at 12.5 µM; 360,000 tested, 0.52% active;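 active means mean inhibition of at least 75% with every replicate also reaching 75%; inconclusive means mean inhibition at least 75% but some replicate below; inactive means mean inhibition below 75%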;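 further: 0% = median of neutral control wells and 100% = pilot-screen positive control compound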
697 NFkB inh: inhibitors of PMA/ionomycin-induced NF-kB reporter, 697 cells, primary screen, B-cell NF-kB inhibitor project, cell-based, luminescence, uHTS. inhibition, % at 4 µM. 330,000 tested, 0.33% active. 697 B-cell NF-kB luciferase reporter, 16 h; in the data active means inhibition above about 35%
Jurkat NFkB inh: inhibitors of induced NF-kB luciferase reporter, primary screen, TCR NF-kB activation inhibitor project, cell-based, luminescence, uHTS | 330,000 tested, 0.53% active | Jurkat, PMA/ionomycin-induced NF-kB luciferase reporter | inhibition, % at 4 µM; in the data active means inhibition above about 50%
* = called active by the depositor; ? = inconclusive; . = no result given. This is a sample that favours compounds with a hit; in the whole collection about 2% have one here.

SMILES	Beta cell apopt	Calb FLC	Shn3 inh set2	697 NFkB inh	Jurkat NFkB inh
COc1cc(OC)cc(C(=O)N[C@H](C(=O)OCC(=O)Nc2cccnc2Cl)C(C)C)c1	-3	.	-10	9	6
CCCCCCSc1cc(-c2nc3ccc(C)cn3c2NCCCC)ccc1OC	84*	.	61	-13	1
CCCCCC1CC1C(=O)N/N=C/c1ccc(N(C)C)cc1 (configuration not stated)	-7	-28	89*	-3	2
Cc1nc2ccccc2c2oc(C(=O)NC3CC3)cc12	10	-2	-5	6	4
CCC(=O)NC(c1ccc(OC)c(OC)c1)c1cc(Cl)c2cccnc2c1O (configuration not stated)	.	3	?	.	.
O=C(Oc1c(CN2CCOCC2)cc(Cl)c2cccnc12)c1ccccc1Cl	22	100*	?	-15	9
O=C(Oc1c(CN2CCOCC2)cc(Cl)c2cccnc12)c1cccs1	122*	101*	45	-11	18
CC(=NNC(=S)N1CCN(c2ccccn2)CC1)c1ccccn1	.	.	4	.	.
C(#CC1CCCC1)c1ccc2c(c1)COc1c3ccccc3nn1-2	8	2	-146	-102	-36
O=C(Cn1ncc(Cl)c(Cl)c1=O)c1ccc2c(c1)OCCO2	113*	.	12	-34	-1
CCOC1=C2CN(S(=O)(=O)c3ccc(C)cc3)[C@H](c3ccccc3)C[C@@H]2N(S(=O)(=O)c2ccc(Br)cc2)[C@H](c2ccccc2)C1	.	.	78	.	.
COc1ccc(S(=O)(=O)Nc2ccc3c(c2)C(=O)N([C@H](C)CO)C[C@H](C)[C@@H](CN(C)S(=O)(=O)c2cn(C)cn2)OCCCC[C@H](C)O3)cc1	.	.	1	.	.
CCCCc1cc(=O)oc2cc(C)cc(OCC(=O)NCC3CCC(C(=O)O)CC3)c12 (configuration not stated)	.	0	-7	19	-13
O=C1C=C(Nc2ccc(F)cc2)c2ccccc2C1=O	106*	.	8	11	16
CC(C)C(Sc1nc(-c2ccccc2)cc(-c2ccccc2)c1C#N)C(=O)O (configuration not stated)	0	87*	11	3	6
CC(C)(C)c1ccc(C(=O)N2CCCC2)s1	-7	10	-53	-36	-57
c1ccc(-c2cn(-c3ccccc3)c3[n+]2CCS3)cc1	53	2	62	-26	18
COc1ccc(CC(N)c2csc(NC(=O)Nc3cccc(C(F)(F)F)c3)n2)cc1 (configuration not stated)	.	.	96*	.	.
COc1ccc(C2/C=C\CN(C(=O)C3CC3)[C@H](Cc3ccccc3)C(=O)N2Cc2ccc(F)cc2)cc1 (some centres not stated)	86*	17	10	12	15
CCc1nc(N2CCN(C(C)=O)CC2)c2c3c(sc2n1)CC(C(C)(C)C)CC3 (configuration not stated)	118*	2	82	-49	7
Cc1c(CCOC(=O)C23CC4(C)CC(C)(CC(C)(C4)C2)C3)sc[n+]1CC(=O)c1ccccc1	22	113*	90*	-7	-12
Cc1ccc(Nc2nc(Cl)nc(NC(C)(C)C)n2)cc1	.	94*	-116	-56	-61
Cc1ccc(CNC(=O)CSCc2cccc(F)c2)cc1	-4	94*	-23	6	-18
Cc1ccc(CNC(=O)c2ccc([N+](=O)[O-])o2)cc1	-27	-6	-16	22	3
O=C1CCN(C(=O)c2cccs2)c2ccccc21	-7	4	-12	-1	0
SMILES	Beta cell apopt	Calb FLC	Shn3 inh set2	697 NFkB inh	Jurkat NFkB inh
COc1ccc(Cl)cc1NC(=O)CSc1nnc(C2CC2)n1N	.	.	-1	11	11
Cc1[nH]n(C2=NCCS2)c(=O)c1N=Nc1cccc(C(F)(F)F)c1	94*	22	27	15	3
Cn1ccc(NC(=O)c2ccc([N+](=O)[O-])cc2)n1	-6	.	-9	15	15
C=CCSc1nc2ccsc2c(=O)n1-c1cccnc1	-19	-3	6	5	-11
COc1ccc(S(=O)(=O)N2CCCCC2)cc1NC(=O)CCC(=O)N1CCC(c2ccccc2)=N1	.	.	12	.	.
COc1cc(NC(=O)c2cc3ccccc3cc2O)c(OC)cc1Cl	111*	-6	43	2	5
CCCCNc1c(-c2ccc(OC)c(SC3CCCCC3)c2)nc2ccc(C)cn12	.	.	96*	-8	0
Nc1nc(N)c2cc(S(=O)(=O)c3ccc4ccccc4c3)ccc2n1	.	.	85*	.	.
CC1C/C(=C/c2cccn2C)C(=O)/C(=C/c2cccn2C)C1 (configuration not stated)	5	7	-22	-5	15
COc1ccc(C(=O)OC(C)CN2CCOCC2)cc1 (configuration not stated)	-6	4	-6	11	-6
O=[N+]([O-])/C=C/c1c(OCc2ccccc2)ccc2ccccc12	115*	9	.	-34	-38
CCC(=O)Nc1cccc2cccnc12	-2	10	-8	5	3
O=C(Oc1c(CN2CCOCC2)cc(Cl)c2cccnc12)c1ccc(F)cc1	83*	96*	60	-2	9
Cc1cc(NC(=O)COC(=O)c2ccc(S(=O)(=O)N3CCCC3)cc2)no1	-3	23	3	8	6
CCn1cc(CNC(=O)c2ccc(OC3CCN(Cc4ccccn4)CC3)cc2)cn1	8	-2	48	-17	17
CCc1nc2ccc(C(=O)NCc3ccccc3OC)cn2c1N(CC)CCOC	.	.	4	.	.
Cc1ccc(-c2nnn(CC(=O)N(c3ccc(F)cc3)C(C(=O)NC3CCCC3)c3ccncc3)n2)o1 (configuration not stated)	-1	19	5	-4	-18
CN(C)S(=O)(=O)Oc1cccc(C(=O)Nc2ccc(Cl)cc2)c1	2	87*	43	-38	-21
COc1ccc(CNc2ncnc3sccc23)cc1	75*	-11	?	0	35
CCC1CCCCN1C(=O)c1cc(COc2ccc(-n3cncn3)cc2)on1 (configuration not stated)	104*	2	73	1	6
C#CCOCCOCCOCCNc1nc(N2CCN(C(=O)CCCCCCCCCCNC(=O)[C@H](CCC(=O)O)n3cc(CCCCCN)nn3)CC2)nc(N2CCN(C(=O)CCCCCCCCCCNC(=O)[C@@H]([C@H](C)O)n3cc(C)nn3)CC2)n1	-4	.	14	-3	-19
Cc1cc(/C=C2/SC(=S)N(c3cccc(Cl)c3)C2=O)c(C)n1-c1cccnc1	125*	1	82	3	-6
Cc1c(C(=O)N(Cc2ccccc2)C(C)C)oc2ccc(S(=O)(=O)N3CCOCC3)cc12	90*	-2	23	-29	6
CCCNC(=O)c1ccc2c(=O)c(O)c(-c3ccc(OC)cc3)[nH]c2c1	0	82*	3	-24	0
CC(=O)Nc1cccc(-c2ccnc3c2CC(C)(C(=O)Nc2cccc(OC(F)(F)F)c2)O3)c1 (configuration not stated)	.	.	19	.	.
